Screening data (PubChem BioAssay)
The list is not random: actives were taken first. Their share in the collection is about 2.3%.
IL-2 act: activators of IL-2; IL-2 activation reporter assay, cell-based qHTS; stimulated with anti-CD3/CD4/CD28 beads; in transgenic mouse T cells; activation, % (series mostly up to about 46 µM); 360,000 compounds, 0.065% hits; AID 652025; in the data active = activation above about 50%; inconclusive = mostly about 30% to 49%; note: 0% is about no effect
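Readout: EGFP and DsRed signals by fluorescent plate cytometry. Unstimulated transgenic mouse T cells received compound 60 min before antibody-bead stimulation, then incubated 18 h at 37 degrees C.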
A549 tox: counter-screen for Nrf2 inhibitors: cytotoxicity in A549 cells | AID 504648 | 390,000 compounds, 0.16% hits | Potency, µM (highest dose often 46 µM), for the others: at the top dose activity change, negative = cytotoxicity, actives largely listed as inhibitors | A549 ARE-Fluc cells, CellTiter-Fluor viability, 18-24 h; note: potency is the fitted concentration of half-maximal effect; % is set by controls: 0 for no effect and ±100 for the full control effect
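A549 ARE-Fluc cells in 5% FBS OPTI-MEM, 5000 cells/well, rested 2 h then exposed to compounds in concentration-response for 18-24 h at 37 °C. Viability by CellTiter-Fluor fluorescence (Ex 405/Em 525) after 30 min; luciferase luminescence (BugLite, 15 min, RT) read afterwards.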
Nrf2 activator: Nrf2 pathway activation | AREc32 ARE-luciferase reporter (MCF7-derived line), luminescence, 24 h | 410,000 compounds, 0.31% hits | Potency, µM (titrated, usually from 46.1 µM), inactives show at the highest dose activation, hits mostly activators; note: potency is the fitted concentration of half-maximal effect; % of control where 0% means no effect; nearly all actives have a fitted effect of over 65% in size
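Nrf2 activation is followed as ARE-luciferase induction in the AREc32 line after one day of compound treatment; luminescence is read with Steady-Glo.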
Nrf2 inh: Nrf2 pathway inhibition; Potency, µM (highest dose often 46 µM), without a hit: at the top dose activity change, negative = inhibition, usual class: inhibitors; AID 504444; 360,000 compounds, 2.1% hits; A549 ARE-Fluc reporter, luciferase luminescence, 18-24 h; note: potency is the fitted concentration of half-maximal effect; % is set by controls: 0 for no effect and ±100 for the full control effect; nearly all actives have a fitted effect of over 60% in size
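Quantitative HTS in A549 cells stably bearing an antioxidant response element-firefly luciferase construct. Inhibition of Nrf2-driven transcription was scored by luminescence after 18-24 h of compound exposure at 37 °C.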
* hit, by the source's call; ? = inconclusive; . = not tested or not shown; ! = not confirmed by another sample; [ ] = another dose, or the depositor's remark. Unless noted, calls come from the whole dose curve; as a rule, active = well fitted curve in the direction sought with a large enough effect; inconclusive = small, poorly fitted or top-dose-only effect, or another doubt; inactive = no such curve, though single readings can be large; an effect the other way counts as inactive or inconclusive.

SMILES	IL-2 act	A549 tox	Nrf2 activator	Nrf2 inh
Cc1cccc(S(=O)(=O)N2CCN(S(=O)(=O)c3ccc4c(c3)OCCO4)CC2)c1	.	11.8%	.	4.2%
O=S(=O)(CC(CN1CCCCC1)N1CCCCC1)c1ccccc1 (configuration not stated)	-0.5	?	-0.1%	18.4µM*
O=C(N/N=C/c1ccc(O)cc1O)c1ccc(CN2C(=O)c3cccc4cccc2c34)cc1	-1.1	?	0.2%	9.2µM*
O=C(Cc1ccc(F)cc1)NC1CC(=O)N(c2ccccc2)C1 (configuration not stated)	.	-2.4%	2.1%	.
CCOc1ccccc1CNC(=O)C1CCCN(c2nnc(C)c3c(C)n(-c4ccccc4)nc23)C1 (configuration not stated)	-2.3	?	2.8%	23.1µM*!
Cc1ccc(NC(=O)C2=C(c3ccccc3)S(=O)(=O)CCS2(=O)=O)cc1	-3.1	?	-2.2%	20.6µM*
CC1CCc2cc(F)cc3c(O)c(C(=O)NCC4CCCO4)c(=O)n1c23 (configuration not stated)	-1.1	-6.7%	-0.6%	16.4µM*
Nc1ccccc1OC1=NS(=O)(=O)c2ccccc21	.	-1.3%	.	16.5%
Cc1cc(C(=O)O)c2c(=O)n(C)c(=O)n(C)c2n1	.	3.1%	-0.9%	2.4%
Cn1c(SCc2nc3ccccc3s2)nnc1-c1cccs1	-0.2	14.0%	23.5%	?
CCOC(=O)c1c(NC(NC(=O)C(C)C)C(Cl)(Cl)Cl)sc2c1CCC2 (configuration not stated)	-3.7	?	2.2%	23.1µM*
O=C(Nc1ccccc1C(=O)NCCc1ccccc1)c1ccco1	-0.2	0.3%	2.82µM*	.
Nc1ccc(S(=O)(=O)N2CCCN(S(=O)(=O)c3ccc4c(c3)OCCO4)CC2)cc1	.	-13.6%	.	-7.8%
O=c1c2ccccc2n2c(-c3ccccc3F)nnc2n1CCc1ccccc1	.	9.6%	10.2%	1.2%
Cc1ccc(NC(=O)c2sc3nc4c(cc3c2N)CN(Cc2ccccc2)CC4)cc1	.	20.3%	8.9%	?
CCOc1ccc(NC(=O)c2ccc3c(c2)CCN3S(=O)(=O)CC)cc1	.	-3.2%	-0.2%	?
CCn1cc(S(=O)(=O)c2ccc(OC)cc2)c(=O)c2cc(F)c(N3CCCCCC3)cc21	.	12.2%	-1.1%	0.5%
Cc1nc(N2CCOCC2)c2c(C)c(C(=O)Nc3ccccc3Cl)sc2n1	0.6	0.1%	0.5%	3.0%
CCOC(=O)Nc1cccc(OCC(=O)Nc2ccc(OC)cc2OC)c1	-0.7	?	1.5%	14.6µM*
COc1ccc(OC)c(NC(=O)Cn2cc(C(=O)c3ccco3)c3ccccc32)c1	-2.1	0.0%	-0.2%	14.6µM*
CS(=O)(=O)c1nc(S(=O)(=O)c2ccc(Cl)cc2)c(N2CCOCC2)s1	1.0	-2.7%	6.31µM*	?
C#CCn1c(=NC(=O)c2ccco2)sc2cccc(Cl)c21	-3.0	-2.6%	3.98µM*	5.4%
CC(Sc1nc2ccccc2c(=O)n1C)C(=O)N(C)C1CCCCC1 (configuration not stated)	-5.3	-17.9%	-0.2%	18.4µM*
Cc1ccc(C(=O)Nc2ccc3ccccc3n2)cc1	1.1	3.9%	2.8%	?
Cc1ccc(NS(=O)(=O)c2ccc3c(c2)N(C)C(=O)CO3)cc1C	.	0.9%	.	?
SMILES	IL-2 act	A549 tox	Nrf2 activator	Nrf2 inh
Cc1cc(N2CCN(c3ccccc3)CC2)n2ncnc2n1	-0.2	-5.1%	0.0%	20.6µM*
CC1(C)CC(N2CCN(Cc3ccccc3)CC2)=CC(=[N+]2CCCCC2)C1	-6.2	-18.9%	-0.6%	18.4µM*
O=C(Nc1ccc(F)cc1F)c1noc2c1CCc1ccccc1-2	.	4.7%	14.4%	?
Cc1cccc(N2CCN(C(=O)C3CCN(c4ncnc5c4nc4n5CCCCC4)CC3)CC2C)c1 (configuration not stated)	-4.7	?	-2.5%	18.4µM*
CCCc1cc(C(=O)Nc2ccc(C(=O)c3ccccc3)cc2)n(C)n1	-2.5	?	-0.5%	20.6µM*
CCn1c(SCc2nc(-c3ccccc3)no2)nnc1-c1cccs1	-0.4	.	4.4%	?
O=C(Nc1ccccc1)C(Cc1ccccc1)N1Cc2ccccc2C1=O (configuration not stated)	.	1.3%	-1.3%	-3.1%
COc1ccc(NC(=O)CCCSc2nc(-c3ccco3)cc(C(F)(F)F)n2)cc1OC	-0.4	-17.4%	-0.4%	20.6µM*
